From PubChem
An excerpt weighted towards active compounds, which were near 1.1% of everything screened.
GC-B act – GC-B (human) receptor activation; P20594; HEK293-GC-B cells, CNP EC30, cGMP TR-FRET; 0% at EC30 CNP, 100% saturating CNP; activation, % at 10 µM; 0.11% of 370,000 active; AID 1920062;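 active = activation at 10 µM reaching about 35% in either raw or pattern-adjusted values, limit read from the data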
GC-A act – GC-A (human) enzyme activation | 0.14% of 370,000 active | HEK293 GC-A cells, cGMP TR-FRET, EC30 ANP; 0% at EC30 ANP, 100% saturating ANP | AID 1671463 | activation, % at 10 µM; in the data active = activation above about 40%
aDG glyco act – increases alpha dystroglycan glycosylation | activation, % at 10 µM | Pro5-aDG cells, alpha-DG glycosylation AlphaScreen (IIH6); 0% Pro5, 100% B10-LARGE cell signal | AID 624168 | 0.22% of 360,000 active;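 active = activation of at least 8% versus controls, or a plate z-score of at least 8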;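 also: Pro5 are CHO cells carrying HIG-tagged alpha-DG that lacks glycosylation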
FAS TE block – inhibitors of human fatty acid synthase thioesterase domain; P49327; recombinant FAS-TE, OMFH fluorogenic substrate, fluorescence endpoint; inhibition, % at 15 µM; 0.67% of 360,000 active; AID 602261;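 active = compounds whose normalised, plate-corrected inhibition of enzyme fluorescence in the single-dose primary screen is 50% or more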
A number is an active result; n = inactive; x = no result given.

SMILES	GC-B act	GC-A act	aDG glyco act	FAS TE block
COc1ccc(-c2cc(C(F)(F)F)nc(S(C)(=O)=O)n2)cc1	n	46	n	n
O=C1OCCC1Sc1nnc(-c2ccc(Br)cc2)o1 (stereo not drawn)	n	66	n	n
CC(=O)Nc1nc2c(C)c(Cl)ccc2s1	n	49	n	n
O=C(NCc1ccccc1)OCCN1C(=O)CCC12CCC(c1ccccc1)CC2 (stereo not drawn)	n	n	x	x
COc1ccccc1C(=O)N1CCC2CCN(C(=O)c3ccccc3)C2C1 (stereo not drawn)	n	n	x	x
COc1cccc([C@@H]2NC(=O)C/C=C/[C@H](C)[C@H](c3cccc(OC)c3)NC(=O)C/C=C/[C@@H]2C)c1	n	n	x	x
O=C(NC1CCCC1)C1(C(=O)C2CC2)CC(c2ccccn2)=NO1 (stereo not drawn)	n	n	x	x
CN(C)CCNC(=O)c1ccc(COc2ccc(Cl)cc2Cl)cc1	n	47	n	n
Cc1ccc(CN2CCC(c3cc(-c4ccc(Cl)cc4)n[nH]3)CC2)cc1	n	n	n	n
CS(=O)(=O)c1nc(-c2ccc(F)cc2)cc(C(F)(F)F)n1	n	72	n	n
COc1ccc(-c2noc(CCC(=O)NCCCN3CCC(Cc4ccccc4)CC3)n2)cc1	n	n	5.5	n
O=C(O)c1cccc2cc(-c3ccccc3)oc(=O)c12	n	n	n	n
CCOc1ccc(-n2c(SCC(=O)Nc3cc(C)on3)nc3c([nH]c4ccccc43)c2=O)cc1	n	71	n	n
CC(=O)N(C)C1=C(N2CCOCC2)C(=O)c2ccccc2C1=O	x	x	5.5	n
COc1cc([N+](=O)[O-])cc2sc(NC(=O)C3CC3)nc12	n	47	n	n
COc1ccc(CSc2nnc(SCC(=O)Nc3ccc(S(N)(=O)=O)cc3)s2)cc1	n	n	x	x
O=C(c1ccc(Cl)cc1)C1C2C(=O)N(c3ccccc3)C(=O)C2C2CCCN21 (stereo not drawn)	n	n	n	n
Cc1occc1-c1nnc(SCC(=O)N[C@@H]2CCc3ccccc32)n1-c1ccccc1	n	n	x	x
Clc1ccccc1OCCn1cnc2ccccc21	n	n	n	n
O=C(c1ccccc1)c1ccc(Cn2cc(-c3ccccc3)nn2)cc1	n	n	4.5	n
COc1ccc(C(=O)c2c(C(F)(F)F)oc3c2C(=O)c2ccccc2C3=O)cc1OC	n	n	5.7	n
COc1ccc(CNC(=O)CSc2nc3c([nH]2)c(=O)n(C)c(=O)n3C)cc1	n	n	x	x
COC(=O)C[C@@H]1CC[C@@H]2[C@H](COc3ccc(NC(=O)c4cccc(OC)c4)cc3C(=O)N2C)O1	n	n	x	x
CCS(=O)(=O)c1ncc(Cl)c(C(=O)Nc2ccc(S(=O)(=O)N3CCC(C)CC3)cc2)n1	n	41	n	n
Cn1c(SCC(=O)NCC2CCCO2)ncc(C(=O)Nc2ccc(Cl)cc2)c1=O (stereo not drawn)	n	45	n	n
SMILES	GC-B act	GC-A act	aDG glyco act	FAS TE block
COc1cccc(C2c3[nH]c4ccccc4c3C[C@H]3C(=O)N(c4ccccc4C(=O)N4CCC(C(=O)O)CC4)C(=O)N23)c1 (stereo partly drawn)	51	n	n	n
COc1ccc(OC)c(-n2c(SCC(=O)Nc3cccc(S(N)(=O)=O)c3)nc3ccccc3c2=O)c1	37	n	n	n
O=C(Nc1nc2ccccc2s1)c1ccc([N+](=O)[O-])o1	n	n	n	n
C=CCN1[C@H](Cc2ccccc2)COc2cc(F)ccc2S1(=O)=O	n	n	x	x
CN1CCN(C(=S)c2ccc(-c3cc(Cl)ccc3Cl)o2)CC1	50	n	n	n
COc1ccc(NS(=O)(=O)c2cc(NC(=O)c3ccncc3)ccc2N2CCOCC2)cc1	n	n	n	n
O=C(NCc1ccco1)c1ccc(COc2cc(Cl)ccc2Cl)cc1	n	41	n	n
CCOc1ccc(-n2c(SCc3ccc(C#N)cc3)nnc2-c2ccco2)cc1	n	n	x	x
COc1ccccc1-c1cc(-c2ccc(O)cc2)nc(N)c1C#N	n	41	n	n
CCN1CCN(c2cc(C)c3cc(NC(=O)c4ccc(OC)c(OC)c4)ccc3n2)CC1	47	n	n	n
CC(C)(C)NC(=O)C[C@H]1C[C@H](C(=O)N2CCOCC2)[C@@]2(CCC3CCCC3)c3[nH]c4cc(-c5ccco5)ccc4c3CCN2C1=O	x	x	n	58
COc1ccc(-n2c(SCC(=O)Nc3cc(C)on3)nc3c([nH]c4ccccc43)c2=O)cc1	n	77	n	n
CC(C)(C)c1ccc(S(=O)(=O)N2CCC(C(=O)N3CCN(C4CCCCC4)CC3)CC2)cc1	n	n	x	x
Cc1ccc(C(=O)N/N=C/c2ccc([N+](=O)[O-])s2)cc1	n	n	13	n
CC(C)[C@H](N)C(=O)N[C@H](C(=O)N1CCC2CCN(Cc3ccccc3)CC21)C(C)C (stereo partly drawn)	n	n	x	x
CCCCCn1cnc2c(=S)nc(N)[nH]c21	81	75	n	n
COCCN1CCC(CNCc2cn[nH]c2-c2ccc(C)c(C)c2)C1 (stereo not drawn)	n	n	n	n
CCCn1c(=S)[nH]c2cc(C(=O)N3CCN(C)CC3)ccc2c1=O	n	n	n	n
CCCC(=O)Nc1nc2c(C)c(Cl)ccc2s1	n	43	n	n
Cc1ccc(C)c(NC(=O)C2CCCN2S(=O)(=O)c2cccc3cccnc23)c1 (stereo not drawn)	n	n	x	x
Cc1ccc2c(=O)n3c(nc2c1)C(Cc1ccccc1)NC(=O)c1cc(Cl)ccc1-3 (stereo not drawn)	n	n	x	x
CC(=O)Oc1cc(C)c(Cl)c2c(OC(C)=O)cc(C(C)=O)c(O)c12	n	n	x	x
COc1cc2c(cc1NC(=O)C(C)N1CCN(S(=O)(=O)c3ccc(C)c(C)c3)CC1)oc1ccccc12 (stereo not drawn)	n	n	n	n
O=C(c1ccc(N2CCCC2)c([N+](=O)[O-])c1)N1CCN(S(=O)(=O)c2ccccc2)CC1	n	n	n	n
CCCCn1c(CN2CCN(C(=O)c3ccco3)CC2)nc2c1c(=O)n(C)c(=O)n2C	n	n	7.9	n
SMILES	GC-B act	GC-A act	aDG glyco act	FAS TE block
COc1ccc(S(=O)(=O)Nc2cc(SCC(=O)O)c(O)c3ccccc23)cc1	n	n	5.0	n
CC(C)(C)c1ccc(C2CC2C(=O)N/N=C\c2ccc[nH]2)cc1 (stereo not drawn)	n	n	9.1	n
CN(CCO)C1CN(Cc2cn(Cc3ccccc3C(F)(F)F)nn2)S(=O)(=O)C1 (stereo not drawn)	n	n	x	x
C=CCOC(=O)C1=C(C)NC(=S)NC1/C=C/c1ccccc1 (stereo not drawn)	n	43	n	n
Cc1ccc2nc3n(c(=O)c2c1)-c1cc2ccccc2cc1C(=O)NC3Cc1ccc(O)cc1 (stereo not drawn)	n	n	n	n
COC(=O)C1CN(Cc2ccccc2)CCS(=O)(=O)N1Cc1ccc(C(F)(F)F)cc1 (stereo not drawn)	n	n	x	x
O=C1NC(Cc2ccc(O)cc2)c2nc3ccc(F)cc3c(=O)n2-c2cc3ccccc3cc21 (stereo not drawn)	65	n	n	n
COc1ccc2occ(C(=O)c3coc4ccc(O)c(CN(C)C)c34)c2c1	n	n	9.1	n
O=C(C[C@H]1C[C@H](C(=O)N2CCOCC2)[C@@]2(CCC3CCCC3)c3[nH]c4cc(-c5ccco5)ccc4c3CCN2C1=O)NCC12CC3CC(CC(C3)C1)C2	n	n	n	n
